This experiment in a line: NCI Yeast Anticancer Drug Screen. Data for the mec2-1 strain (AID 157). The settings on record: S. cerevisiae mec2-1 strain, hits give high values. As to the method:
Growth inhibition of yeast strains with defined genetic alterations is measured as a screen for potential anti-cancer activity. Selected strains with alterations in DNA damage repair or cell cycle control were exposed to compounds and growth inhibition was measured relative to vehicle treated controls. The strain used in this assay is mec2-1

The mark [1] stands for this setting: at 5.0 µM (retest, dose inferred, filed as 0.5).
Setting [2] is: at 50.0 µM (retest, dose inferred, filed as 5.0).

SMILES strings stand for the structures. This is part of a sample that, as a whole, favours compounds with a hit. Of some 79,000 tested, about 15% had one in any assay. Values without a mark were called inactive. Activity calls are given as the source filed them. Cut-off read from the data, not from the text of the source: active = growth inhibition above about 70%; inactive = the rest.

With `CCCCCCCCCCCCCCCCCCOCC(O)COP(=O)(O)OCC1OC(n2cc(F)c(=O)[nH]c2=O)CC1O` (stereo not given), the growth inhibition reads like this: (at 1.2 µM) 4%; (at 3.7 µM) 12%; under setting [1], 51%; (at 11.0 µM) 74% (active); (at 33.0 µM) 90% (active); under setting [2], 99% (active). The growth inhibition is 88.5% (active) (at 50.0 µM) and 96% (active) (at 100.0 µM).

Take `Clc1cccc(C(Nc2nncs2)Nc2nncs2)c1Cl`: the growth inhibition reads like this: (at 1.2 µM) -1%; (at 3.7 µM) 4%; under setting [1], 1%; (at 11.0 µM) 7%; (at 33.0 µM) 19%; under setting [2], 29%. The growth inhibition was 20.7% (at 50.0 µM) and 51% (at 100.0 µM).

`Cc1ccc(S(=O)(=O)NC(=O)NC2=NC(C)(C)N(c3ccc(Cl)c(Cl)c3)C(N)=N2)cc1`: the growth inhibition is, setting by setting: (at 1.2 µM) -2%; (at 3.7 µM) 2%; under setting [1], 1%; (at 11.0 µM) 4%; (at 33.0 µM) -3%; under setting [2], -3%. The growth inhibition was -3.35% (at 50.0 µM) and -3% (at 100.0 µM).

For `Cn1ccnc1Oc1ccc(Cl)cc1`, the growth inhibition (at 1.2 µM) was -2%; the growth inhibition (at 3.7 µM) was 0%; the growth inhibition under setting [1] is -46%; the growth inhibition (at 11.0 µM) is 4%; the growth inhibition (at 33.0 µM) was 17%; the growth inhibition under setting [2] was 26%. The growth inhibition (at 50.0 µM) is 58.3% and the growth inhibition (at 100.0 µM) is 97% (active).

Take `CC(C)c1ccccc1NC(=O)/C(Cl)=C(\Cl)C(=O)O`: the growth inhibition was 1% (at 1.2 µM); 0% (at 3.7 µM); 26% under setting [1]; 1% (at 11.0 µM); 7% (at 33.0 µM); 27% under setting [2]. For the same compound, the growth inhibition is, setting by setting: (at 50.0 µM) 6.85%; (at 100.0 µM) 99% (active).

(Values after PubChem BioAssay (NCI).)
